# Measurements published in PubChem BioAssay (NCATS).
# Results filed as inconclusive are left out. Where a call stands in place of a potency, no number is given. The source made the active and inactive calls. Calls follow the shape of the dose curve; as a rule, active = well fitted inhibition curve with a large enough effect; inconclusive = small, poorly fitted or top-dose-only effect; inactive = flat fitted curve, though single readings scatter.
# Columns and labels:
# Assay in all cases: qHTS profiling for inhibitors of Plasmodium falciparum proliferation (AID 504749); also: nearly all actives have a fitted effect of over 60% in size
# Conditions in all cases: P. falciparum in erythrocytes, SYBR Green DNA, 72 h; series mostly up to 28.7 µM
# DIV14 = system: DIV14
# In short: (§1)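 In a 72 h erythrocytic culture (37 C, humidified, 5% CO2) at 2.5% hematocrit and 0.3% starting parasitemia, compounds were tested; SYBR Green I in detergent lysis buffer stained parasite DNA overnight.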
# DIV17 = system: DIV17
# In short: as §1
# DIV30 = system: DIV30
# In short: as §1
# Dd2 = system: Dd2
# In short: as §1
# GB4 = system: GB4
# In short: as §1
# HB3 = system: HB3
# In short: as §1
# ICS = system: ICS
# In short: as §1
# JCK = system: JCK
# In short: as §1
# P93_24 = system: P93_24
# In short: as §1
# PC26 = system: PC26
# In short: as §1
# PC49 = system: PC49
# In short: as §1
# SC27B = system: SC27B
# In short: as §1
# DFO2036 = system: DFO2036
# In short: as §1
# ECU = system: ECU
# In short: as §1
# FAB9 = system: FAB9
# In short: as §1
# N140 = system: N140
# In short: as §1
# PAD = system: PAD
# In short: as §1
# PC15 = system: PC15
# In short: as §1
# P94_40 = system: P94_40
# In short: as §1
# TAB109 = system: TAB109
# In short: as §1
# Potency is read from the fitted curve at half-maximal effect.
SMILES,Potency (DIV14),Potency (DIV17),Potency (DIV30),Potency (Dd2),Potency (GB4),Potency (HB3),Potency (ICS),Potency (JCK),Potency (P93_24),Potency (PC26),Potency (PC49),Potency (SC27B),Potency (DFO2036),Potency (ECU),Potency (FAB9),Potency (N140),Potency (PAD),Potency (PC15),Potency (P94_40),Potency (TAB109)
CC(C)(C)CC(C)(C)c1ccc(O)c(-n2nc3ccccc3n2)c1,13.5 µM (active),13.5 µM (active),inactive,12.6 µM (active),16.9 µM (active),11.2 µM (active),5.01 µM (active),inactive,10 µM (active),inactive,10 µM (active),11.2 µM (active),,,,,,,,
CC(=O)O[C@H]1C[C@@H]2CC[C@@H]3[C@H](CC[C@@]4(C)[C@H]3C[C@H]([N+]3(C)CCCCC3)[C@@H]4OC(C)=O)[C@@]2(C)C[C@@H]1N1CCCCC1,,,inactive,,,,,inactive,,inactive,inactive,inactive,inactive,inactive,inactive,inactive,inactive,inactive,,
NC(=O)C1(N2CCCCC2)CCN(CCCC(=O)c2ccc(F)cc2)CC1,,,inactive,,,inactive,inactive,inactive,,inactive,inactive,inactive,inactive,inactive,inactive,inactive,inactive,inactive,inactive,
CO[C@]12C[C@@H](COC(=O)c3cncc(Br)c3)CN(C)[C@@H]1Cc1cn(C)c3cccc2c13,,,,,,inactive,,inactive,,,inactive,inactive,,inactive,inactive,,,,,
COc1ccc(C(=O)c2ccccc2O)c(O)c1,,,,inactive,,inactive,2.51 µM (active),,inactive,,inactive,,inactive,inactive,inactive,,,inactive,,inactive
OC(C#CCN1CCCC1)(c1ccccc1)c1ccccc1,,13.5 µM (active),,8.91 µM (active),6.75 µM (active),inactive,,inactive,,,,,,,inactive,11.2 µM (active),,inactive,,
O=C(NC1CCN(CCc2c[nH]c3ccccc23)CC1)c1ccccc1,,,,,,inactive,8.91 µM (active),inactive,,,,inactive,inactive,inactive,inactive,inactive,inactive,,,
Cc1ncc(CO)c(C=O)c1O,,,,inactive,,inactive,inactive,inactive,inactive,,inactive,inactive,inactive,inactive,inactive,inactive,inactive,inactive,inactive,inactive
O=C(CN1CCN(Cc2ccc3c(c2)OCO3)CC1)N1c2ccccc2Sc2ccccc21,12 µM (active),,,11.2 µM (active),12 µM (active),,10 µM (active),inactive,8.91 µM (active),,inactive,,,,inactive,,12.6 µM (active),,8.91 µM (active),3.55 µM (active)
CCCCCCCCNC(C)C(O)c1ccc(SC(C)C)cc1 (stereo not drawn),0.675 µM (active),0.757 µM (active),0.675 µM (active),0.447 µM (active),0.536 µM (active),0.891 µM (active),0.0891 µM (active),3.16 µM (active),0.891 µM (active),0.849 µM (active),0.794 µM (active),1.12 µM (active),,0.355 µM (active),1.41 µM (active),,0.398 µM (active),0.355 µM (active),0.447 µM (active),1 µM (active)
CN(C)CCOC(c1ccc(Cl)cc1)c1ccccn1 (stereo not drawn),,,,4.47 µM (active),,inactive,,,,inactive,,,inactive,inactive,inactive,,inactive,,,
COC(=O)C(c1ccccc1Cl)N1CCc2sccc2C1 (stereo not drawn),inactive,,inactive,inactive,,,,inactive,,,inactive,,,,inactive,,,inactive,,
